LEDGF integ inh: blocks HIV-1 LEDGF/p75-dependent DNA integration | TR-FRET IN-LEDGF/p75 DNA integration, Eu/Cy5 | 0.64% of 370,000 active | inhibition, % at 3.7 µM;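 active = inhibition above the screen-wide mean plus 3 SD, cut at about 13% in these data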;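 note: signal is the Cy5 over europium emission ratio at 671 and 618 nm; 0% = plate median of compound wells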
MBD2 DNA inh: blocks human MBD2 binding to methylated DNA | Q9UBB5 | TR-FRET, MBD2 binding to methylated oligonucleotide | inhibition, % at 4.4 µM | 0.31% of 370,000 active | AID 686964; in the data active = inhibition above about 13%
PRMT1 inh: inhibitors of human PRMT1. inhibition, % at 2.79 µM. recombinant PRMT1, activity-based probe fluorescence polarization. 1.3% of 370,000 active. AID 652257. Q99873;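 active = inhibition above about 21% made by adding two undisclosed values, limit read from the data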
UHRF1 binding: blocks human UHRF1 binding to methylated DNA. Q96T88. UHRF1 binding to methylated oligo, TR-FRET. inhibition, % at 4.4 µM. 0.75% of 370,000 active. AID 687016; in the data active = inhibition above about 21%;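 note: UHRF1 SRA domain binding a hemimethylated CpG hairpin DNA probe; 0% = median of test compound wells and 100% = reference inhibitor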
Target sequence (Q96T88 whole entry, looked up, the tested form may be a part): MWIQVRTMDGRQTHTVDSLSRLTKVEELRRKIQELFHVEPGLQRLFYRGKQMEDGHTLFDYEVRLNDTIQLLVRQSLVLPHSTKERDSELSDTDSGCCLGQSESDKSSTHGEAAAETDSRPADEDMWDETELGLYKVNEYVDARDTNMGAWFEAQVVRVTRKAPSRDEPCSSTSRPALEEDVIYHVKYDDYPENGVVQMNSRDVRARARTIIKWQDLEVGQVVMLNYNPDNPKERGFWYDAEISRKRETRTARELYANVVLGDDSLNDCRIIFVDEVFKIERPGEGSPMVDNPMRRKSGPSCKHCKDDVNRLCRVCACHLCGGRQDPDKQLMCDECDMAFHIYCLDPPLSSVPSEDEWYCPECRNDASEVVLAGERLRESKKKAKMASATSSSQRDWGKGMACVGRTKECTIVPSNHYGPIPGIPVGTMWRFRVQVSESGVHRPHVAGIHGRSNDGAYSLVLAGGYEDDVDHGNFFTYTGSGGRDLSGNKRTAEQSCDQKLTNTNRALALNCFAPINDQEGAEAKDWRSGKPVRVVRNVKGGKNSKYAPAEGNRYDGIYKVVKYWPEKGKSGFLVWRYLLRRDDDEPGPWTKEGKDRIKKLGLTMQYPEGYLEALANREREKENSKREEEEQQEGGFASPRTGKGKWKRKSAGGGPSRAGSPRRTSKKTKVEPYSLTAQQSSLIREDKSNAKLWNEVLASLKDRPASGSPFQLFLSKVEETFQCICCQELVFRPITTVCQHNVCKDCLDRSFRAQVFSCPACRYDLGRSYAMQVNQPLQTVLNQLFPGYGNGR
Active calls of the source: *. Compounds with a hit are over-represented: about 2.5% of the library has one in this group of screens.

SMILES	LEDGF integ inh	MBD2 DNA inh	PRMT1 inh	UHRF1 binding
COc1nc(-c2cccs2)cc(-c2ccc(C)cc2)c1C#N	1	13	5	22*
Cc1cc(OCCN2CCOCC2)ccc1Cl	0	4	3	22*
COc1ccc(F)cc1S(=O)(=O)N1CCC2(CC1)OCCN2S(=O)(=O)c1cccs1	-1	-1	-4	-2
CCn1c(C)cc(/C=C2\NC(=O)N(CC(=O)Nc3cccc(C)c3)C2=O)c1C	1	-7	1	-3
Cc1ccc(NC(=O)C2CCN(S(=O)(=O)c3c(C)n[nH]c3C)CC2)c(C)c1	0	1	1	3
C=CC[C@@H]1NN2C(=O)[C@@H](CCCC)[C@@H]3c4ccccc4C=NN3[C@@H]2c2ccccc21	-2	-1	-3	0
Cc1ccc(S(=O)(=O)NCC(=O)OC(C)C(=O)NCc2ccc3c(c2)OCO3)cc1 (stereo not given)	-5	6	7	1
Cc1cc2c(cc1C)C(=O)CCC2	2	1	-2	24*
O=C(O)/C=C/c1ccccc1[N+](=O)[O-]	1	4	2	-1
O=C(CSc1nnc(-c2ccccn2)n1Cc1ccccc1)N1CCOCC1	1	2	-5	3
O=C(NC(Cc1ccccc1)C(=O)O)/C(=C\c1ccc(Cl)cc1)NC(=O)c1ccccc1 (stereo not given)	-3	-2	4	28*
COc1ccc(-c2n[nH]c(=S)n2/N=C/C=C\c2ccccc2OC)cc1	0	1	4	3
O=c1[nH]nc(CNc2ccc(O)cc2)c2ccccc12	5	-10	25*	-6
COc1ccc(Cn2c(C)nc3c(c2=O)c2nc4ccccc4nc2n3Cc2ccco2)cc1	14*	18*	40*	17
COCCN=C1NC(=O)C(CC(=O)Nc2cccc(Cl)c2C)S1 (stereo not given)	7	-2	24*	3
O=C1Nc2cccnc2Sc2ccccc21	-2	1	0	-2
COc1ccc(C2SCC(=O)N2c2ccccc2)cc1 (stereo not given)	-1	11	4	22*
CCOc1ccc(/C=N/Nc2ccccn2)cc1OC	2	-2	0	47*
O=C1/C(=C/c2cccs2)CCC/C1=C\c1cccs1	20*	1	1	9
O=C(Nc1ccccc1)c1ccc(COc2ccccc2)cc1	-5	0	-2	-2
COc1ccc(C(=O)OCC(=O)NC2CCCCCC2)cc1OC	-1	3	1	3
C[C@@H]1CN([C@H](C)CO)S(=O)(=O)c2ccc(Br)cc2O[C@@H]1CN(C)Cc1ccc(-c2ccccc2)cc1	-5	13	7	21*
C[C@H](O)[C@@H]1CN2CCc3c([nH]c4ccc(-c5ccc6c(c5)OCO6)cc34)[C@@H]2C[C@@H]1N(C)C(=O)NC1CCCCC1	-1	-1	-2	1
CSc1ccc(OC2CCCCC2NS(=O)(=O)c2ccccc2)cc1 (stereo not given)	-4	2	1	98*
CC(=O)Nc1ccc(NCN2C(=O)C3C4CCC(C4)C3C2=O)cc1 (stereo not given)	12	7	0	29*
SMILES	LEDGF integ inh	MBD2 DNA inh	PRMT1 inh	UHRF1 binding
COc1ccc(NS(=O)(=O)c2cccc(C(=O)NCc3ccco3)c2)cc1	-1	11	23*	-1
CNC(=O)c1sc(-c2ccccc2)nc1C	-1	0	0	33*
O=C(NCCCn1ccnc1)/C(=C/c1ccccc1)NC(=O)c1ccccc1	-4	7	6	25*
O=C1CC(NS(=O)(=O)c2cccnc2)CN1c1ccccc1 (stereo not given)	-2	0	1	-1
CC1CC(C)CN(C(=O)c2ccc(CSc3nc4ccncc4[nH]3)cc2)C1 (stereo not given)	1	-9	-3	34*
c1cncc(-c2nnc(-c3cccnc3)nn2)c1	-3	1	2	-1
COc1ccc(-c2csc(C(C)(O)c3cccc(F)c3)n2)cc1OC (stereo not given)	-3	-2	-1	0
COc1ccccc1-c1cnc(C(O)c2cc(Cl)cc(Cl)c2)[nH]1 (stereo not given)	5	5	1	22*
C[C@H]1CN([C@@H](C)CO)C(=O)c2cc(-c3ccccc3F)cnc2O[C@@H]1CN(C)C(=O)NC1CCCCC1	2	-4	-4	-2
CC(C)(C)c1ccc(OCCCC(=O)Nc2nnc(C3CC3)s2)cc1	-2	-2	3	1
CC1CCCC(C(=O)O)N1C(=O)CCS (stereo not given)	-2	7	25*	2
Cc1cc(Br)ccc1NC(=O)C1CSC2(C)CCC(=O)N12 (stereo not given)	-1	0	-2	35*
FC(F)(F)c1ccc(CSc2nccn2-c2ccccc2)cc1	-1	-5	0	80*
CCNc1ccc(Br)cc(C(=O)/C=C/c2ccc(Cl)cc2Cl)c1=O	3	-8	27*	-3
Cc1cc(C)cc(NC(=O)COC(=O)CC2CCCC2)c1	2	0	2	32*
O=C(NCCO)c1ccc2nc(-c3ccco3)c(-c3ccco3)nc2c1	77*	9	65*	42*
COc1ccccc1-c1c(C)nn2c(N3CCN(c4ccccc4OC)CC3)cc(C)nc12	-3	1	-2	26*
CCO/C(C)=N/Oc1cccc(N(C)C)c1	-2	-4	15	29*
O=C(CCc1ccccc1)N1CCN(C(=O)CCc2ccccc2)CC1	-3	-2	-2	-1
O=C(Nc1ccccc1)Nc1nc2ncccn2c1-c1ccc(F)cc1	7	-7	1	0
CCOc1ccccc1C1NC(=O)NC(C)=C1C(=O)OC1CCCCC1 (stereo not given)	-4	1	1	81*
CCc1ccccc1NS(=O)(=O)c1c(C(=O)N2CCCCCC2)c(C)n(C)c1C	-2	2	3	21*
O=C(C1CCN(S(=O)(=O)c2cnc[nH]2)CC1)N1CCc2ccccc2C1	-2	-2	-3	30*
Cc1ccc(N2CC(C(=O)OCC(=O)Nc3ccccc3C)CC2=O)cc1 (stereo not given)	1	-1	2	-2
Cc1cc(C)cc(C(=O)NCC(=O)OCC(=O)NC2CCCc3ccccc32)c1 (stereo not given)	3	-3	-5	-2
SMILES	LEDGF integ inh	MBD2 DNA inh	PRMT1 inh	UHRF1 binding
CCOC(=O)c1c(C)[nH]c(O)c1C=Nc1ccc(Cl)cc1	1	-6	6	-5
Cc1nn(CC(=O)O)c(C)c1N	8	8	4	30*
COc1ccc(NC(=O)CCCNC(=O)c2ccc(Cl)cc2)cc1S(=O)(=O)N1CCOCC1	0	1	-1	-1
Cc1cccc(NC(=O)CSc2nnc(C3CC3)n2CC2CCCO2)c1 (stereo not given)	0	5	-5	0
COc1cc(C(=O)c2ccccc2)c([N+](=O)[O-])cc1OC	1	2	1	3
CCC(C(=O)OCC(=O)Nc1ccc2[nH]c(=O)[nH]c2c1)c1ccccc1 (stereo not given)	-5	0	1	3
CC/C=C/C(=O)N1CC2(CC(c3cccc(NC(=O)CCCCC)c3)=NO2)C[C@H]1C(N)=O (stereo not given in full)	0	6	6	4
Cc1ccccc1N(C(=O)c1snc(C(N)=O)c1N)C(C(=O)NC1CCCCC1)c1ccc(O)cc1 (stereo not given)	-1	-6	0	50*
NC(=O)C1CC(=O)N(c2ccc(OCc3c(F)cccc3Cl)cc2)C1 (stereo not given)	2	2	-2	-1

High-throughput results from PubChem.
